# Results reported in PubChem BioAssay (NCI).
# The panel holds about 83,000 compounds, 20% with a hit somewhere; the sample as a whole holds those more often.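 Note: values are percent growth. 100 is the growth of untreated cells, values between 100 and 0 indicate rising inhibition; between -100 and 0 indicates cell death.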 The source made the active and inactive calls.
# System: EKVX NSCLC
# Assay: NCI-60 one-dose screen, 48 h (100 = growth as untreated, 0 = no growth, -100 = all killed)
# Details: 10 µM unless noted
# Description: Growth inhibition of the EKVX human Non-Small Cell Lung tumor cell line is measured as a screen for anti-cancer activity. Cells are grown in 96 well plates and exposed to the test compound for 48 hours. Compounds are tested at a single concentration, which is 10^-5 M for most compounds. The reported endpoint is percent growth (GI% or GIPRCNT), where numbers from 0 - 100% represent growth inhibition, and numbers from -100% - 0 represent cell death. For example, a value of 40 represents 60% growth inhibition. A value of 0 means no net growth occurred over the course of the experiment. A value of -40 indicates 40% of cells at the beginning of the experiment died by the end of the experiment. A value of -100 means all cells are dead at the end of the experiment.
# NCI-60 Human Tumor Cell Lines Screen was performed using the standard one-dose NCI protocol, which is described in more detail at https://dtp.cancer.gov/discovery_development/nci-60/default.htm.
# Compounds with GIPRCNT values below 10 were considered active. Activity score was based on GIPRCNT using the following formula: […]
# Score is 0 for GIPRCNT values of 100 or above, 50 for GIPRCNT values of 0, and 100 for GIPRCNT values of -100.
row,SMILES,growth
1,C#Cc1cccc(NC(=O)c2cccc(NC(=O)CCl)c2)c1,86.1% [8.25 µM] (inactive)
2,CN1CCC(=C(c2ccccc2)c2ccccc2)C(c2ccccc2)C1 (stereo not given),89% (inactive)
3,CCCCCC(=O)Oc1ccc(/C(=C(/C)Cc2ccc(OC)cc2)c2ccc(OCCCN(C)C)cc2)cc1,88.7% (inactive)
4,CCOC(=O)Nc1ccc(-c2ccc3c(c2)NC(=O)/C3=C\c2ccc[nH]2)cc1,30.8% (inactive)
5,COc1cc2nc(-c3ccc(C(F)(F)F)cc3)cc(OCCCN3CCOCC3)c2cc1OC,61.6% (inactive)
6,Cc1c(C(=O)NCCC(=O)NO)sc2ncnc(Nc3ccc(F)c(Cl)c3)c12,99.4% (inactive)
7,Cc1nc(N)nc(N[C@@H](C)c2nc3cccc(NCc4ccc(C(=O)NO)cc4)c3c(=O)n2-c2ccccc2)n1,76.8% (inactive)
8,CCNC(=O)Oc1ccc(/C(=C(\C)c2ccccc2)c2ccc(OCCN3CCCCC3)cc2)cc1,82% (inactive)
9,Cn1nc(CC#N)c2c(=N)n(N)cnc21,94.4% (inactive)
10,O=C1c2ccccc2CCC12OC2c1cn(-c2ccccc2)nc1-c1ccc(Cl)cc1 (stereo not given),96.7% (inactive)
11,COc1ccc2[nH]c(=O)c(CN3CCN(c4nccc(-c5ccc(Cl)cc5)n4)CC3)cc2c1,96.4% (inactive)
12,CCNC(=O)Oc1ccc(/C(=C(\C)c2ccccc2)c2ccc(OCCCN(C)C)cc2)cc1,84% (inactive)
13,CCN1C(=O)/C(=C/C(=O)OC)S/C1=N\NC(=O)c1cc2ccc1/C=C\c1ccc(cc1)/C=C\2,93.6% (inactive)
14,O=C(Nc1ccc(-c2ccc3c(c2)NC(=O)/C3=C\c2ccc[nH]2)cc1)NC1CC1,47.5% (inactive)
15,C=C1C(=O)O[C@H]2[C@H]1CC/C(CNC(=O)CCc1ccc(OC)cc1)=C\CC[C@@]1(C)O[C@@H]21,71.4% (inactive)
16,CN(C)CC(O)c1ccc(/C=C/c2ccc(Cl)cc2)cc1 (stereo not given),29.7% (inactive)
17,CC(C)(C)c1cc(/C=N/NC(=O)c2ccccc2NC(=O)c2cccs2)c(O)c(C(C)(C)C)c1,35% (inactive)
18,CCN(CC)c1ccc(/C=N/NC(=O)CSc2nc3ccccc3c(=O)n2Cc2ccc(S(N)(=O)=O)cc2)c(O)c1,35.1% (inactive)
19,CN1C(=O)NC(c2ccc3c(c2)OCO3)C=C1c1ccccc1 (stereo not given),95.4% (inactive)
20,O=C(/C=C(/C=C/c1coc2ccccc12)OB(F)F)/C=C/c1coc2ccccc12,108% (inactive)

row,SMILES,growth
1,COc1ccccc1NS(=O)(=O)c1cccc(C(=O)Nc2ccc(Br)cc2)c1,20.1% (inactive)
2,O=C(Nc1cccc(C(=O)N2CCc3ccc(Cl)cc32)c1)c1ccco1,54.1% (inactive)
3,CC(c1ccccc1)C(C(=O)c1ccccc1)c1ccccc1 (stereo not given),98.5% (inactive)
4,COc1cc(/C=C/c2cc(O)c(C(C)=O)c(O)c2)cc2c1O[C@]1(C)CC[C@@H](O)C(C)(C)[C@H]1C2,90.7% (inactive)
5,CCCCCC(=O)Oc1ccc(/C(=C(\C)c2ccccc2)c2ccc(OCCN3CCCCC3)cc2)cc1,93.7% (inactive)
6,N/C(=N\C(N)=N\c1nc2ccccc2s1)c1ccnc(Br)c1,82.6% (inactive)
7,COC(=O)N[C@H]1CCc2c(Cl)c(OC)c(OC)c(OC)c2-c2ccc(SC)c(=O)cc21,47.8% (inactive)
8,N#C/C(=C\c1cccc(C#N)c1)c1ccccc1,90.7% (inactive)
9,O=C(c1nnc(Nc2ccccc2Br)o1)c1c[nH]c2ccccc12,104% (inactive)
10,NNC(=O)c1ccc(-n2nc(-c3ccccc3)c3ccccc32)cc1,63.4% (inactive)
11,C=C(C)[C@@H]1CC[C@]2(CN)CC[C@]3(C)[C@H](CC[C@@H]4[C@@]5(C)CCCNC(C)(C)[C@@H]5CC[C@]43C)[C@@H]12,6.81% (active)
12,CN1[C@@H]2CC[C@H]1/C(=C\c1ccccc1)C(=O)/C2=C/c1ccccc1,69.4% (inactive)
13,Cn1ccnc1C(=O)/C=C/c1ccc(CC(=O)NC2CCCCC2)cc1,77.4% (inactive)
14,N#Cc1cc(-c2nc3ccccc3s2)c(=O)n(NS(=O)(=O)c2ccccc2)c1N,101% (inactive)
15,C=C(C)[C@@H]1CC[C@]2(C(=O)N3CCN(C)CC3)CC[C@]3(C)[C@H](CC[C@@H]4[C@@]5(C)CC[C@H](OCCC#N)C(C)(C)[C@@H]5CC[C@]43C)[C@@H]12,101% (inactive)
16,COc1ccc(C(=O)c2cc(C)c(OC)c(C)c2)c(OC)c1OC(=O)C(Cl)Cl,58.4% (inactive)
17,COc1ccc(OC)c(-c2cc(-c3ccc(Cl)cc3)c3c(N)c(C(=O)c4ccc(Cl)cc4)sc3n2)c1,93.8% (inactive)
18,COc1cc(-c2csc(NC(=O)c3cc(F)cc(C(F)(F)F)c3)n2)cc(OC)c1OC,50% (inactive)
19,Nc1n[nH]c2cccc(C#Cc3cccc(C(=O)Nc4cc(CN5CCOCC5)cc(C(F)(F)F)c4)c3)c12,60.6% (inactive)
20,COc1ccc(/C=C/c2nc(Nc3ccc(Cl)cc3)c3ccccc3n2)cc1,81.8% (inactive)
